Paper PMC7862700, “An all-to-all approach to the identification of sequence-specific readers for epigenetic DNA modifications on cytosine”

Key:
Assay in all cases: DAPPL (digital affinity profiling via proximity ligation, sequencing); 10 mM Tris-HCl pH 7.5, 50 mM NaCl, 1 mM DTT, 4% glycerol, room temperature, 30 min; GST-TFs on glutathione beads, 16-mer random dsDNA library, 0.1% formaldehyde crosslink after washing; high values mean tight binding
FEV = target: T1, FEV (Homo sapiens, UniProt Q99581 1-238); conditions: protein: recombinant; tags: N-terminal GST; dsDNA, one strand shown
T1 sequence: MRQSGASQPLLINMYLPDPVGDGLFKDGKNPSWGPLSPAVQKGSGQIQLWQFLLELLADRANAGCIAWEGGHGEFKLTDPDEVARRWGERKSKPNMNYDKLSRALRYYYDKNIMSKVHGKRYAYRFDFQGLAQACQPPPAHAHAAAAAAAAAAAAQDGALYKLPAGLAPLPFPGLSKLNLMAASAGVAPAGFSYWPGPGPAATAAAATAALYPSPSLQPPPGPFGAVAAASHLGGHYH
How it was run: (§1)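 Each value of binding signal is a hexamer's read frequency for a factor divided by the same hexamer's frequency in the tag-only sample. Barcoded, bead-captured GST fusions of human transcription factors made in yeast were pooled with that sample and incubated with 200 nmole of a random double-stranded 16-mer DNA library in Tris/NaCl/DTT/glycerol buffer at room temperature for 30 min. Washing, 0.1% formaldehyde crosslinking, proximity ligation, PCR and Illumina NextSeq500 sequencing followed.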

ETV5 = ETV5 (Homo sapiens, UniProt P41161 1-510); conditions: protein: recombinant; tags: N-terminal GST; dsDNA, one strand shown
How it was run: as §1

HSF1 = HSF1 (Homo sapiens, UniProt Q00613 1-529); conditions: protein: recombinant; tags: N-terminal GST; chain copies: 3; dsDNA, one strand shown
How it was run: as §1

SPIC = target: T2, SPIC (Homo sapiens, UniProt Q8N5J4 1-248); conditions: protein: recombinant; tags: N-terminal GST; dsDNA, one strand shown
T2 sequence: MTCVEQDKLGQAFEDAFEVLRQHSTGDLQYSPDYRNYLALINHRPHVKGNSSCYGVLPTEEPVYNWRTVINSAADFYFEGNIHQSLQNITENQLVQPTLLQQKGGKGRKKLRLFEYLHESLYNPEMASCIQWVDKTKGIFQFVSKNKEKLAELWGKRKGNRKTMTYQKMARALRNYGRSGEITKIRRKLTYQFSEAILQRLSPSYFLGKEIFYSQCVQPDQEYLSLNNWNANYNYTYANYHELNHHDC
How it was run: as §1

ELF4 = ELF4 (Homo sapiens, UniProt Q99607 1-663); conditions: protein: recombinant; tags: N-terminal GST; dsDNA, one strand shown
How it was run: as §1

ELK4 = target: T3, ELK4 (Homo sapiens, UniProt P28324-2 1-405); conditions: protein: recombinant; tags: N-terminal GST; dsDNA, one strand shown
T3 sequence: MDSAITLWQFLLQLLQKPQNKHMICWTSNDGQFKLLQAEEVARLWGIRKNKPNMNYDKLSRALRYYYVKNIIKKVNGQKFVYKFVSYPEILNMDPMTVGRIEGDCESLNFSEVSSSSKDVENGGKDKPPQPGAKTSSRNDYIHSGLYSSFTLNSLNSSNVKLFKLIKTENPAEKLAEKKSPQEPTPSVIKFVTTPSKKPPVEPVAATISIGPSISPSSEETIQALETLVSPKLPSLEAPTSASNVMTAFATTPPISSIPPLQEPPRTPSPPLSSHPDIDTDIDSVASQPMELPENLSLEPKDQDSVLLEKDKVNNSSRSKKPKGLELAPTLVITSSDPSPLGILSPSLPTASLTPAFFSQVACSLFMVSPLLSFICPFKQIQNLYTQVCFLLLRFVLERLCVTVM
How it was run: as §1

ETV2 = target: T4, ETV2 (Homo sapiens, UniProt O00321 1-342); conditions: protein: recombinant; tags: N-terminal GST; dsDNA, one strand shown
T4 sequence: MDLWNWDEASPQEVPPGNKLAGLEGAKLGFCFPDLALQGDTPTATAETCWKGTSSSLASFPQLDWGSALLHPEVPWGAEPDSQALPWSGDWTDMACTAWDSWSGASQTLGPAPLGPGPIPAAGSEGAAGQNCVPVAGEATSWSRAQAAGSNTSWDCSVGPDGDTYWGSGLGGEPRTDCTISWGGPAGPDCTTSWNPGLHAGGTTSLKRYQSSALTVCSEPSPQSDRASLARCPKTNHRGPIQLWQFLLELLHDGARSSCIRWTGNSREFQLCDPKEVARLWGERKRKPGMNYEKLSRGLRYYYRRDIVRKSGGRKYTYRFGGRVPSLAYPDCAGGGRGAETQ
How it was run: as §1

ELF3 = target: T5, ELF3 (Homo sapiens, UniProt P78545 1-371); conditions: protein: recombinant; tags: N-terminal GST; dsDNA, one strand shown
T5 sequence: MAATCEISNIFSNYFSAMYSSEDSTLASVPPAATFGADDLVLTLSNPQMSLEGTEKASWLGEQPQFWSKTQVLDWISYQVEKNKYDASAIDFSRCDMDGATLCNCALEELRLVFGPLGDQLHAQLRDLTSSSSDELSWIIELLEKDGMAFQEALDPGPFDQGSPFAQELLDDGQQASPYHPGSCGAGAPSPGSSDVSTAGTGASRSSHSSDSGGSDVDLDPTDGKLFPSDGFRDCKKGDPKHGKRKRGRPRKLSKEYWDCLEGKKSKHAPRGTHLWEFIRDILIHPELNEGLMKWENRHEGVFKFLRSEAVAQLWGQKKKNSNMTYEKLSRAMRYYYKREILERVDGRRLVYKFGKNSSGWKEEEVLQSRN
How it was run: as §1

CRX = CRX (Homo sapiens, UniProt O43186 1-299); conditions: protein: recombinant; tags: N-terminal GST; dsDNA, one strand shown
How it was run: as §1

ETV1 = ETV1 (Homo sapiens, UniProt P50549 1-477); conditions: protein: recombinant; tags: N-terminal GST; dsDNA, one strand shown
How it was run: as §1

HSF1, sequence (Q00613 whole entry): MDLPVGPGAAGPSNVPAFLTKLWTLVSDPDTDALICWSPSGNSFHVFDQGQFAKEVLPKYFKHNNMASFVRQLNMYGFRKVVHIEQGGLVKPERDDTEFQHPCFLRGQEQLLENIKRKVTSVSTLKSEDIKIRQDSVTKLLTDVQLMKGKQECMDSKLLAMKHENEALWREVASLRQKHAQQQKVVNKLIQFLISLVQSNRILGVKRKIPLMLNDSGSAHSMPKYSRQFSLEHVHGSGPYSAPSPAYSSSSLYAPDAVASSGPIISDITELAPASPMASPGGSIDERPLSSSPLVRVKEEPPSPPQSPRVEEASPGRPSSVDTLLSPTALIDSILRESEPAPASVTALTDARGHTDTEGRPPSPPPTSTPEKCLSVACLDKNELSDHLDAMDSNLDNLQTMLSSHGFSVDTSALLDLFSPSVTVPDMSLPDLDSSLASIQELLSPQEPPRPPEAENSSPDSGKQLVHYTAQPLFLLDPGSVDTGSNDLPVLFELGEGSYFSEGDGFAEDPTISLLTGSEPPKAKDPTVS
ETV1, sequence (P50549 whole entry): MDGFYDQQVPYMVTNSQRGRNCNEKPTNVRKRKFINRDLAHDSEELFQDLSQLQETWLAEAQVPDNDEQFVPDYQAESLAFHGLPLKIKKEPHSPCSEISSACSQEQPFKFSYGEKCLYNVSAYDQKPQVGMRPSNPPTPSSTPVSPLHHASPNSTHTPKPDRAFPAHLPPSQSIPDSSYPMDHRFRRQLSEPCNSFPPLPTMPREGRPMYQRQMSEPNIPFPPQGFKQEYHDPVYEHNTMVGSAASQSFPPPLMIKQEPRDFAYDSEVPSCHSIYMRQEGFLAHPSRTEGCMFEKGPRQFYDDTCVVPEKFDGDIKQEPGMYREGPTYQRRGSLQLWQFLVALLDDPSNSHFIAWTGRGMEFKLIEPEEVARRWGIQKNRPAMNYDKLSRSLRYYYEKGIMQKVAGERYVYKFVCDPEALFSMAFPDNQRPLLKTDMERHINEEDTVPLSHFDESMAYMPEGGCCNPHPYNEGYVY
ETV5, sequence (P41161 whole entry): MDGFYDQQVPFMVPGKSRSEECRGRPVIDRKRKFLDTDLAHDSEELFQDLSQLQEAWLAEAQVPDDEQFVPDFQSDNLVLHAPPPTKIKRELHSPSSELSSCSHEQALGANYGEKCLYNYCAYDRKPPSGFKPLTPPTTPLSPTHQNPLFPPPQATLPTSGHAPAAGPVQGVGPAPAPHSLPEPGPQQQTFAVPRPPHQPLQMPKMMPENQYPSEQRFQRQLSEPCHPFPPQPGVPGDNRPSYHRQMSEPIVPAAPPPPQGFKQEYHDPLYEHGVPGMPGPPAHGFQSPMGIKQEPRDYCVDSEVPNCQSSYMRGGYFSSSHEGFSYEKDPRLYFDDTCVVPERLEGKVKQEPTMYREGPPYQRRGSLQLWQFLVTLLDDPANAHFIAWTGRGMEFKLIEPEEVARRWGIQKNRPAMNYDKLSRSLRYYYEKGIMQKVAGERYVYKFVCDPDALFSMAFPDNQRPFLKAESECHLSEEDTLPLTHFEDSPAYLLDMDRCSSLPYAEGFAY
CRX, sequence (O43186 whole entry): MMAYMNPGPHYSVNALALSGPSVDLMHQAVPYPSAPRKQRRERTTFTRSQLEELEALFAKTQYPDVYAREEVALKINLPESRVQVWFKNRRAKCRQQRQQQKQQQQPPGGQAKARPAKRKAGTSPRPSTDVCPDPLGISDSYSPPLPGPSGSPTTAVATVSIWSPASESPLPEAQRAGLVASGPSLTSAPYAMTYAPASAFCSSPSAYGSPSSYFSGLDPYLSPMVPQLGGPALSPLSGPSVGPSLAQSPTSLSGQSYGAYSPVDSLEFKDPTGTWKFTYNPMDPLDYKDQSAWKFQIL
ELF4, sequence (Q99607 whole entry): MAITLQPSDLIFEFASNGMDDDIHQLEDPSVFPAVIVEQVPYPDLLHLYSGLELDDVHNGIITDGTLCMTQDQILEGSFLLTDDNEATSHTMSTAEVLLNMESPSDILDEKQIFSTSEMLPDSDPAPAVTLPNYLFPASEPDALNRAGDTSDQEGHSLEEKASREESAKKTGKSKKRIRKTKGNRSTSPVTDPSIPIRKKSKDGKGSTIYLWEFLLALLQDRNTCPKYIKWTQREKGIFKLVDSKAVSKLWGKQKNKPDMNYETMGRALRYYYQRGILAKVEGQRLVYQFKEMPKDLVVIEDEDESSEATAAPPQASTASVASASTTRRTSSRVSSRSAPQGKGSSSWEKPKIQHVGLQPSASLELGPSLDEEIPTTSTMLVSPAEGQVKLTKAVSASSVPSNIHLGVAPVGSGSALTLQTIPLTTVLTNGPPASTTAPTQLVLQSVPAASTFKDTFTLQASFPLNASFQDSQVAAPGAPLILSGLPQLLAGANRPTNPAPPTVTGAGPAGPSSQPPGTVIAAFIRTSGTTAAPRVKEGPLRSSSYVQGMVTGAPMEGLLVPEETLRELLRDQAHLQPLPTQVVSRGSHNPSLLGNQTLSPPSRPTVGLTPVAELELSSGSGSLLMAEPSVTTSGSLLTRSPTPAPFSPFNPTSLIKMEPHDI

## TCATTC
FEV
  binding signal: 1.19 fold enrichment (6-mer frequency, TF over GST control)
ETV5
  binding signal: 1.19 fold enrichment (6-mer frequency, TF over GST control)
HSF1
  binding signal: 1.5 fold enrichment (6-mer frequency, TF over GST control)
SPIC
  binding signal: 1.13 fold enrichment (6-mer frequency, TF over GST control)
ELF4
  binding signal: 1.26 fold enrichment (6-mer frequency, TF over GST control)
ELK4
  binding signal: 1.34 fold enrichment (6-mer frequency, TF over GST control)
ETV2
  binding signal: 1.27 fold enrichment (6-mer frequency, TF over GST control)
ELF3
  binding signal: 1.2 fold enrichment (6-mer frequency, TF over GST control)
CRX
  binding signal: 1.22 fold enrichment (6-mer frequency, TF over GST control)
ETV1
  binding signal: 1.2 fold enrichment (6-mer frequency, TF over GST control)
